# Sampled rows, rich in hits. Any-hit rate of the full collection: about 12%.
# HP1b chromo inh – HTS for Inhibitors of HP1-beta Chromodomain Interactions with Methylated Histone Tails; AID 540317, 2011; AlphaScreen HP1-beta / biotin-H3K9me3 peptide binding; Chromobox protein homolog 1 (Homo sapiens), P83916; Potency, µM (highest dose often 114 µM), most hits filed as inhibitors; hit rate 0.56% among 390,000; also: nearly all actives have a fitted effect of over 70% in size
#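 AlphaScreen: HP1-beta (50 nM) preformed 30 min with biotin-H3(1-18)K9me3 peptide (50 nM) in PBS pH 7.4, 0.01% Tween-20. Compound added for 30 min at RT, then streptavidin donor/nickel chelate acceptor beads (10 ug/mL) for 30 min.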
# Sfp PPTase inh – qHTS Assay for Inhibitors of Bacillus subtilis Sfp phosphopantetheinyl transferase (PPTase). Biochemical Sfp PPTase activity, qHTS. Potency, µM, hits mostly inhibitors. hit rate 3.5% among 310,000;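 also: the enzyme is Sfp with the accession as filed and its product quenches rhodamine fluorescence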
#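 Fluorescence-quenching assay: 15 nM Sfp-PPTase preincubated 15 min at room temperature with compound, then 5 uM rhodamine-CoA and 12.5 uM BHQ-2-labelled YbbR peptide added. Fluorescence (ex 525/em 598 nm) read at start and after 30 min; difference gives rate.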
# JMJD2A Tudor – qHTS Assay for Inhibitors of JMJD2A-Tudor Domain | Lysine-specific demethylase 4A (Homo sapiens), O75164 | AlphaScreen JMJD2A-Tudor / H3K4me3 peptide binding | Potency, µM (highest dose often 114 µM), actives largely listed as inhibitors | hit rate 4.4% among 390,000; also: nearly all actives have a fitted effect of over 50% in size
# BAZ2B block – qHTS Assay for Inhibitors of BAZ2B; Potency, µM (titrated, usually from 114 µM), hits mostly inhibitors; hit rate 4.4% among 360,000; AlphaScreen BAZ2B-H3K14Ac peptide displacement; also: nearly all actives have a fitted effect of over 60% in size
#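 AlphaScreen displacement: compounds (up to 110uM) incubated 30 min at room temperature with a preformed 50 nM BAZ2B/50 nM biotinylated H3K14Ac peptide complex in PBS pH 7.4 with Tween-20. Donor and acceptor beads at 10 ug/mL final added, 20 min light-protected before reading.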
# G9a block – qHTS Assay for Inhibitors of Histone Lysine Methyltransferase G9a; Histone-lysine N-methyltransferase EHMT2 (Homo sapiens), Q96KQ7; G9a H3K9 monomethylation, AlphaScreen, 2 h; Potency, µM (series often up to 102 µM), hits mostly inhibitors; hit rate 8.8% among 350,000; AID 504332, 2011; also: nearly all actives have a fitted effect of over 75% in size
#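 Readings reflect AlphaScreen signal from monomethyl-H3K9 antibody detection. HMT at 20 nM; substrate b-H3K9 500 nM; cofactor SAM 20 uM; 2 h RT reaction; compounds tested as titrations in qHTS with 15 min preincubation.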
# L3MBTL1 block – qHTS Assay for the Inhibitors of L3MBTL1; Lethal(3)malignant brain tumor-like protein 1 (Homo sapiens), Q9Y468; AlphaScreen L3MBTL1–H3K9me1 peptide binding; Potency, µM (titrated, usually from 57.1 µM), actives largely listed as inhibitors; hit rate 0.66% among 230,000; also: nearly all actives have a fitted effect of over 60% in size
#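 AlphaScreen assay: L3MBTL1 (50 nM final) was preincubated 30 min at room temperature with biotinylated H3(1-15)K9me1 peptide (75 nM final), then 30 min with library compounds; streptavidin donor and nickel chelate acceptor beads (10 ug/mL final) added, 30 min dark.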
# Numbers stand for hits; 0 = inactive; ? = inconclusive; - = no result given; [ ] = dose if it differs, or a comment. Calls follow the shape of the dose curve; as a rule, active = well fitted curve in the direction sought with a large enough effect; inconclusive = small, poorly fitted or top-dose-only effect, or another doubt; inactive = no such curve, though single readings can be large; an effect the other way counts as inactive or inconclusive.
SMILES,HP1b chromo inh,Sfp PPTase inh,JMJD2A Tudor,BAZ2B block,G9a block,L3MBTL1 block
CCOc1cc(/C=C2\COc3ccccc3C2=O)cc(Br)c1OCC(=O)N(C)C,0,50.1µM,?,?,39.8µM,-
Cn1c2ccccc2c2nnc(SCCN3CCOCC3)nc21,0,0,0,0,50µM,-
O=C(NCc1ccc2c(c1)OCO2)c1ccccn1,0,0,0,0,0,0
O=[N+]([O-])c1nn(-c2ccc3c(c2)OCCO3)n(O)c1=NCc1ccc(F)cc1Cl,0,0,0,0,0,-
O=C(Oc1ccc(N2C(=O)C3C4CCC(C4)C3C2=O)cc1)c1ccco1 (stereo unspecified),0,0,0,0,0,-
Cc1ccc(S(=O)(=O)N2CCOCC2)cc1NC(=O)CNCc1ccccn1,0,0,0[11.4 µM],32µM,0[12.7 µM],-
O=C(NNC(=O)c1ccccc1Br)c1ccccc1Cl,0,0,0,0,0,0
COC(CNC(=O)c1ccc2c3c(onc13)-c1ccccc1C2=O)OC,?,17.8µM,50.1µM,?,28.2µM,?
CCOC(=O)c1noc2nc(C)n(CC(=O)Nc3ccc(OC)c(Cl)c3)c(=O)c12,0,-,0,0,0,-
CCc1nnc(SCC(=O)Nc2ccc(F)cc2F)c2cc3sc(C)cc3n12,0,-,0,0,0,-
CCc1ccc(OCC2c3cc(OC)c(OC)cc3CCN2C(=S)NC)cc1 (stereo unspecified),0,0,?,?,?,0
COc1ccc(NC(=O)COC(=O)c2cc3c(s2)CCC3)cc1,?,-,?,79µM,0[12.7 µM],?
Cc1cc(C)cc(N2Cc3ccccc3C2)c1,0,0,0,0,10µM,-
COc1ccc(C(=O)Nc2c(O)ccc3ccccc23)cc1,?,-,79.4µM,-,-,-
COc1ccc(NC(=O)CSc2nc3[nH]ncc3c(=O)[nH]2)cc1OC,0,-,?,0,44.7µM,0
CC(=O)Nc1ccc(S(=O)(=O)Nc2cccc(-c3csc(C)n3)c2)cc1,0,0,0,0,0[0.501 µM],0
CCc1ccccc1NC(=O)CN(c1ccccc1OC)S(=O)(=O)c1ccc(C)cc1,0,-,0,0,0,-
COc1cc(OC)c(NC(=O)C(C)n2c(=O)cc(-c3ccccc3)c3c(C)nn(C)c32)cc1Cl (stereo unspecified),0,-,0,?,0,-
CC(C)c1nn2c(=O)cc(COC(=O)c3ccc(NC(=O)COc4ccccc4)cc3)nc2s1,0,-,0,0,0,-
COc1ccc(-c2cc(C(=O)Nc3c(Cl)cccc3Cl)no2)cc1OC,0,-,0,0,0,-
O=C1c2ccc(O)c(O)c2C(=O)c2c(O)ccc(O)c21,-,0,-,-,?,-
Cc1cc(NCCCn2ccnc2)n2nc(-c3ccc(Cl)cc3)cc2n1,0,0,?,45µM,-,0
C#CCOCCOCCOCCNc1nc(N2CCN(C(=O)C([C@@H](C)CC)n3cc(C(N)Cc4ccc(O)cc4)nn3)CC2)nc(N2CCN(C(=O)[C@H](CCC(=O)O)n3cc(C(N)Cc4ccc(O)cc4)nn3)CC2)n1 (stereo partly specified),0,0,50.1µM,56.2µM,?,0
O=[N+]([O-])c1ccccc1/C=N/n1c(-c2ccccc2)n[nH]c1=S,0,0,8.9µM,?,-,0
COc1ccc(C(=O)NCc2ccccc2)cc1Br,0,0,0,0,0,?
SMILES,HP1b chromo inh,Sfp PPTase inh,JMJD2A Tudor,BAZ2B block,G9a block,L3MBTL1 block
Cc1ccc(C(=O)c2cc(C)sc2NC(=O)CN2CCN(C(=O)c3ccco3)CC2)cc1,?,?,?,?,32µM,0
COC(=O)c1ccc(Cl)cc1NC(=O)/C=C/c1ccc(C)o1,0,25µM,0,0,?,0
CCCn1c2ccccc2c2cnn(CC(=O)N3CCCC(C)C3)c(=O)c21 (stereo unspecified),0,-,0,0,0,-
COc1ccc(-c2nnc3ccc(SCC(=O)Nc4nc5ccccc5s4)nn23)cc1OC,0,0,0,0,0,0
CCCN=Cc1sc2ccc(OCC)cc2c1O,0,50µM,0,-,?,0
COc1cccc(N2C(=O)C(O)=C(C(C)=O)C2c2ccc(OC)c(OC)c2)c1 (stereo unspecified),0,0,?,?,?,-
COc1ccc(Nc2nc(Cl)nc(N3CCN(c4ccc(OC)cc4)CC3)n2)cc1,-,0,-,8.9µM,?,?
